Records with an inconclusive call do not appear. Where a call stands in place of a potency, no number is given. Unmarked numbers belong to inactive results. Calls of active or inactive are those of the source. The call rests on the fitted dose curve; in most records, active means well fitted cell-killing curve with a large enough effect in the repeat runs; inconclusive means weak or mixed curves, or effect the other way; inactive means no such curve, though single readings can be large or run the other way.
Potency means the concentration at half of the fitted maximal effect.

The experiment is described as follows: qHTS assay to identify small molecule agonists of the estrogen receptor alpha (ER-alpha) signaling pathway in the presence of an antagonist - cell viability counter screen (AID 1259386).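 Further: cells exposed to compounds for 22 h at 37 °C before the viability read; nearly all actives have a fitted effect of over 30% in size.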 The following applies: VM7Luc4E2 viability, CellTiter-Fluor fluorescence, 22 h; series mostly up to 92.4 µM. The text has this: National Center for Advancing Translational Sciences [NCATS]
NIH Chemical Genomics Center [NCGC]
U.S. Environmental Protection Agency [EPA]
National Institutes of Environmental Health Sciences [NIEHS]
National Toxicology Program [NTP]
U.S. Food and Drug Administration [FDA]
Estrogen receptor (ER), a member of nuclear hormone receptor plays an important role in development, metabolic homeostasis and reproduction. Two subtypes of ER, ER-alpha and ER-beta, have similar expression patterns with some uniqueness in both types. Endocrine disrupting chemicals (EDCs) and their interactions with steroid hormone receptors like ER causes disruption of normal endocrine function. Therefore, it is important to understand the effect of environmental chemicals in ER signaling pathway. For identifying ER agonists, VM7Luc4E2 cell line has been used in the current assay.
VM7Luc4E2 cell line (provided by Denison MS, University of California) endogenously expresses full-length ER-alpha and is stably transfected with a plasmid containing four estrogen responsive elements (ERE) upstream of a luciferase reporter gene. This current screening for measuring luciferase reporter gene activity using VM7Luc4E2 cells against Tox21 10K library collection is a confirmation study on agonist mode screening in presence of ER-antagonist (ICI-182,780) at 10.0nM final concentration. The cytotoxicity of the compounds was tested in parallel by measuring the cell viability using CellTiter-Fluor assay system (Promega, Madison, WI) in the same wells.
Tox21 Assay Protocol Summary:
VM7Luc4E2 cells were cultured in phenol red free assay medium containing 10% charcoal stripped FBS for 5 days prior to the assay. The cells were dispensed at 4,000 cells in 4uL of assay medium per well into white wall/solid-bottom 1536-well plates (Corning Life Sciences, Corning, NY) using a Multidrop Combi (Thermo Fisher Scientific Inc., Waltham, MA) dispenser. After the assay plates were incubated at 37C and 5% CO2 for 24hr, 1uL of 10.0nM (final concentration) ICI-182,780 or assay buffer was added using two separate tips of Flying Reagent Dispenser (FRD, Aurora Discovery, San Diego, CA). Then 23nL of compounds dissolved in DMSO at 15 concentrations and positive controls or DMSO only was transferred to the assay plates by a Pintool station (Wako, San Diego, CA). The assay plates were incubated at 37C and 5% CO2 for 22hr. After 21hr incubation at 37C, 1uL/well CellTiter-Fluor reagent (Promega Corporation, Madison, WI) was added to each well using FRD and after 1hr incubation at 37C and 5% CO2, the fluorescence signal was measured on ViewLux plate reader (PerkinElmer, Shelton, CT).
Regarding `COC(=O)c1cc(Cl)ccc1NS(=O)(=O)C(F)(F)F`, the Potency entry was “inactive”.

Take `[O]=[Bi]`: the activity change, negative = cytotoxicity was -3.93% [at 8.39 µM].

With `COC(OC)(C(=O)c1ccccc1)c1ccccc1`, the Potency entry was “inactive”.

For `CCc1c2c(nc3ccc(OC(=O)N4CCC(N5CCCCC5)CC4)cc13)-c1cc3c(c(=O)n1C2)COC(=O)[C@]3(O)CC`, the Potency result was “inactive”.

In the case of `CC(=O)OCC(=O)[C@@]12OC(C)(C)O[C@@H]1C[C@H]1[C@@H]3C[C@H](F)C4=CC(=O)C=C[C@]4(C)[C@@]3(F)[C@@H](O)C[C@@]12C`, the Potency entry was “inactive”.

Take `C=CC(=O)NCOCC(C)C`: the Potency result was “inactive”.

For the compound `O=C(O)c1c(O)c(-c2ccccc2)nc2ccccc12`, the Potency result was “inactive”.

In the case of `O=C(O)Cc1ccc(-c2ccccc2)cc1`, the Potency entry is “inactive”.

As to `C[C@@H]1C[C@H]2[C@@H]3CCC4=CC(=O)C=C[C@]4(C)[C@@]3(F)[C@@H](O)C[C@]2(C)[C@@]1(O)C(=O)CO`, the Potency entry was “inactive”.

Take `COc1ccc(C(=O)c2cccc(O)c2)c(OC)c1`: the Potency result was “inactive”.

Take `CCCCC(CC)C(=O)OCCOCCOCCOCCOC(=O)C(CC)CCCC` (stereo not given): the Potency result is “inactive”.

As for `C=C(C)C(=O)OCCOC(=O)CC(C)=O`, the Potency result was “inactive”.

For the compound `CC1(C)O[C@@H]2C[C@H]3[C@@H]4CCC5=CC(=O)C=C[C@]5(C)[C@H]4[C@@H](O)C[C@]3(C)[C@]2(C(=O)CO)O1`, the Potency entry is “inactive”.

For the compound `CCCCCCCCCCCCCCC[C@H](O)[C@@H](N)CO`, the Potency result is “inactive”.

For the compound `CC(C)c1nnc2ccc(-c3ocnc3-c3cc(F)ccc3F)cn12`, the Potency result is “inactive”.

`C/C=C(\C)C(=O)OCCC(C)CCC=C(C)C` (stereo not given): the Potency entry is “inactive”.

Regarding `CCOC(=O)/C=C/C(=O)O`, the Potency result was “inactive”.

Consider `COc1ccc(CCC(=O)c2c(O)cc(O[C@@H]3O[C@H](CO)[C@@H](O)[C@H](O)[C@H]3O[C@@H]3O[C@@H](C)[C@H](O)[C@@H](O)[C@H]3O)cc2O)cc1O`, for which the Potency entry is “inactive”.

Regarding `Cc1cc(O)c(C(C)C)cc1Cl`, the Potency entry is “inactive”.

On to `O=C(O)c1cccc(O)c1`, for which the Potency result is “inactive”.

On to `OC(CCCN1CCCCC1)(c1ccccc1)c1ccccc1`, for which the Potency entry is “inactive”.

For `CCCCCCCCCCOS(=O)(=O)O`, the Potency result is “inactive”.

For `CC(C)OCC1CO1` (stereo not given), the Potency entry was “inactive”.

Turning to `CCCCC(CC)COC(=O)COc1ccc(Cl)cc1C` (stereo not given), the Potency entry is “inactive”.

Turning to `CC(=O)CC(c1ccc([N+](=O)[O-])cc1)c1c(O)c2ccccc2oc1=O` (stereo not given), the Potency result is “inactive”.

In the case of `COc1cc2ncnc(Nc3ccc(F)c(Cl)c3)c2cc1OCCCN1CCOCC1`, the Potency entry was “inactive”.

With `COC(=O)c1cc(S(N)(=O)=O)ccc1OC`, the Potency result was “inactive”.

Take `O=C1NCCN1`: the Potency entry is “inactive”.

With `O=C(CCCCCCCCC#CI)Oc1ccccc1`, the Potency result was “inactive”.

Consider `CCc1nn(CCCN2CCN(c3cccc(Cl)c3)CC2)c(=O)n1CCOc1ccccc1`, for which the Potency is 29.8 µM (active).

`Cc1ccc(S)cc1`: the Potency entry is “inactive”.

As for `Fc1c(F)c(F)c(Br)c(F)c1F`, the Potency result was “inactive”.

Turning to `c1cc[c]([Bi]([c]2ccccc2)[c]2ccccc2)cc1`, the Potency result is “inactive”.

For `Cc1occc1C(=O)Nc1ccc(C(=O)N2CCC(F)(F)/C(=C\C(=O)N3CCC(N4CCCCC4)CC3)c3ccccc32)cc1`, the Potency result was “inactive”.

For the compound `Oc1cc(O)c(Cl)cc1Cl`, the Potency result is “inactive”.

On to `O=C(N/N=C/c1ccc([N+](=O)[O-])o1)c1ccc(O)cc1`, for which the Potency is 29.8 µM (active).

In the case of `C=CCOC(=O)/C=C\C(=O)OCC=C`, the Potency result was “inactive”.

On to `COC(=O)Nc1nc2ccc(C(=O)c3cccs3)cc2[nH]1`, for which the Potency result was “inactive”.

As to `CSc1ccc(Oc2ccc(S(N)(=O)=O)cc2CN(C)C)cc1C`, the Potency entry is “inactive”.

In the case of `C=CC(=C)CCCC(C)(C)OC(C)=O`, the Potency result was “inactive”.
